The panel holds about 83,000 compounds, 20% with a hit somewhere; the sample as a whole holds those more often.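 Single-dose data. Exposure time 48 hours. Values below 10 considered active.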 Values without a mark were called inactive. Activity calls are given as the source filed them.

Among the test systems are SK-MEL-2 melanoma; EKVX NSCLC; SN12C renal; UO-31 renal; TK-10 renal; ACHN renal; CAKI-1 renal; A498 renal; CCRF-CEM leukemia; MOLT-4 leukemia; SR leukemia; RPMI-8226 leukemia; OVCAR-8 ovarian; OVCAR-5 ovarian; OVCAR-4 ovarian; SK-OV-3 ovarian; IGROV1 ovarian; OVCAR-3 ovarian; HS 578T breast; NCI/ADR-RES ovarian.
What all share (experiment): NCI-60 one-dose screen, 48 h (100 = growth as untreated, 0 = no growth, -100 = all killed)
Conditions in all cases: 10 µM unless noted

For `Cn1cc(-c2csc(-c3cn(C)c4ccc(F)cc34)n2)c2cnccc21`, the growth with SK-MEL-2 melanoma is 88.9%; in the experiment with EKVX NSCLC it was -13.1% (active); in the experiment with SN12C renal, -29.9% (active); in the experiment on UO-31 renal it was -69.7% (active); in the experiment with TK-10 renal, -20.2% (active); with ACHN renal, -89.6% (active). Moreover, the growth in the experiment on CAKI-1 renal is -43.9% (active); in the experiment on A498 renal, 78.3%; in the experiment on CCRF-CEM leukemia it was -11.6% (active); in the experiment on MOLT-4 leukemia, -36.1% (active); with SR leukemia, -21.5% (active); in the experiment on RPMI-8226 leukemia it was -38.4% (active). Besides, the growth in the experiment with OVCAR-8 ovarian is 5.3% (active); in the experiment with OVCAR-5 ovarian, 25.6%; in the experiment with OVCAR-4 ovarian it was 11.3%; in the experiment with SK-OV-3 ovarian, 107%; with IGROV1 ovarian it was -24.7% (active); with OVCAR-3 ovarian, -57.4% (active). The growth in the experiment with HS 578T breast is -34.2% (active); in the experiment with NCI/ADR-RES ovarian, 24.7%.
Regarding `COc1cc(C2CC(c3cccc(Nc4ccncc4)c3)=Nc3c(N)ncnc3N2)cc(OC)c1OC` (stereo not given), the growth with SK-MEL-2 melanoma was 92.6%; in the experiment with EKVX NSCLC, 87.2%; with SN12C renal, 93.9%; with UO-31 renal, 98.5%; in the experiment with TK-10 renal it was 110%; with ACHN renal it was 95.1%. Moreover, the growth is 85% with CAKI-1 renal; 87.4% with A498 renal; 73.2% with CCRF-CEM leukemia; 85.6% in the experiment with MOLT-4 leukemia; 30.1% in the experiment on SR leukemia; 71.8% in the experiment with RPMI-8226 leukemia. Moreover, the growth in the experiment with OVCAR-8 ovarian is 93.6%; in the experiment on OVCAR-5 ovarian it was 111%; in the experiment on OVCAR-4 ovarian, 84.1%; in the experiment with SK-OV-3 ovarian, 88.3%; in the experiment with IGROV1 ovarian, 95.8%; with OVCAR-3 ovarian it was 88.9%. For the same molecule, the results for the growth in the experiment with HS 578T breast and in the experiment with NCI/ADR-RES ovarian were 95% and 96.7%, respectively.
As for `Cc1[nH]c(C2CC(c3ccc(C(F)(F)F)c(F)c3)=NN2C)c(C)c1C(=O)NCC(F)(F)F` (stereo not given), the growth with SK-MEL-2 melanoma is 107%; in the experiment on EKVX NSCLC it was 87.7%; with SN12C renal it was 93.1%; in the experiment on UO-31 renal, 72%; with TK-10 renal, 116%; with ACHN renal it was 99.3%. In addition, the growth is 81.1% with CAKI-1 renal; 30.8% in the experiment with A498 renal; 93.6% with CCRF-CEM leukemia; 72.9% in the experiment with MOLT-4 leukemia; 92.9% in the experiment on SR leukemia; 92.4% with RPMI-8226 leukemia. Besides, the growth with OVCAR-8 ovarian was 94.8%; in the experiment with OVCAR-5 ovarian it was 98.4%; in the experiment on OVCAR-4 ovarian, 90.9%; in the experiment with SK-OV-3 ovarian it was 105%; in the experiment with IGROV1 ovarian, 79.9%; with OVCAR-3 ovarian, 107%. For the same molecule, the values for the growth in the experiment on HS 578T breast and in the experiment with NCI/ADR-RES ovarian were 95.9% and 98.8%, respectively.
Regarding `CO[C@]12C=C/C(=C(/C(=O)OCc3cccnc3)C(=O)CCCCCCCC[C@]3(OC)C=C/C(=C(/C(=O)OCc4cccnc4)C(=O)CCCCCCCC1)O3)O2`, the growth in the experiment on SK-MEL-2 melanoma was -44.8% (active); in the experiment on EKVX NSCLC, -53.8% (active); in the experiment on SN12C renal, -46.1% (active); in the experiment with UO-31 renal, -40.7% (active); in the experiment on TK-10 renal, -13.8% (active); with ACHN renal, -73.6% (active). Besides, the growth was -29.7% (active) with CAKI-1 renal; -88.4% (active) in the experiment with A498 renal; -23.2% (active) in the experiment with CCRF-CEM leukemia; -13.1% (active) in the experiment on MOLT-4 leukemia; -20.7% (active) with SR leukemia; -30.4% (active) in the experiment on RPMI-8226 leukemia. Also, the growth with OVCAR-8 ovarian was 7.77% (active); in the experiment with OVCAR-5 ovarian it was -52.1% (active); in the experiment with OVCAR-4 ovarian, -65.6% (active); with SK-OV-3 ovarian it was -0.89% (active); in the experiment on IGROV1 ovarian, -66.7% (active); in the experiment with OVCAR-3 ovarian, -95.5% (active). Further, the growth with HS 578T breast is 30.6%; in the experiment with NCI/ADR-RES ovarian, -23.9% (active).
Consider `CNC1=C([N+](=O)[O-])C(c2ccc(OC)cc2)C(C#N)=C(c2ccc[nH]2)O1` (stereo not given), for which the growth in the experiment on SK-MEL-2 melanoma is 108%; in the experiment with EKVX NSCLC, 99.7%; in the experiment with SN12C renal it was 97.1%; with UO-31 renal it was 89.3%; in the experiment with TK-10 renal it was 117%; with ACHN renal, 105%. In addition, the growth in the experiment with CAKI-1 renal is 92.6%; in the experiment on A498 renal, 96.8%; in the experiment with CCRF-CEM leukemia, 43.1%; in the experiment with MOLT-4 leukemia, 108%; in the experiment on SR leukemia, 98.2%; in the experiment on RPMI-8226 leukemia it was 96.2%. Moreover, the growth in the experiment with OVCAR-8 ovarian was 99.8%; in the experiment with OVCAR-5 ovarian, 109%; with OVCAR-4 ovarian it was 92.8%; with SK-OV-3 ovarian, 102%; in the experiment on IGROV1 ovarian, 104%; in the experiment with OVCAR-3 ovarian it was 107%. The results for the growth with HS 578T breast and with NCI/ADR-RES ovarian were 98.1% and 110%, respectively.
On to `CNC(=O)c1cc(Oc2ccc3nc(NC(=O)Nc4ccc(F)cc4F)sc3c2)ccn1`, for which the growth was 74.7% in the experiment on SK-MEL-2 melanoma; 89.8% in the experiment with EKVX NSCLC; 69.2% in the experiment with SN12C renal; 91.4% with UO-31 renal; 93.5% with TK-10 renal; 60.6% in the experiment on ACHN renal. In addition, the growth was 88.4% in the experiment on CAKI-1 renal; 10.9% in the experiment on A498 renal; 89.7% with CCRF-CEM leukemia; 82.4% in the experiment on MOLT-4 leukemia; 80.4% in the experiment with SR leukemia; 72.9% in the experiment with RPMI-8226 leukemia. Moreover, the growth in the experiment with OVCAR-8 ovarian was 45.1%; in the experiment on OVCAR-5 ovarian, 95.2%; with OVCAR-4 ovarian, 34.2%; with SK-OV-3 ovarian it was 76.3%; with IGROV1 ovarian it was 84.2%; in the experiment with OVCAR-3 ovarian, 74.7%. Further, the growth in the experiment on HS 578T breast was 44.5%; in the experiment on NCI/ADR-RES ovarian, 45.5%.
On to `COc1cc2c(c(OC)c1OC)CCC(c1cccc(C(=O)Nc3ccccc3Br)c1)O2` (stereo not given), for which the growth with SK-MEL-2 melanoma was 87.8%; with EKVX NSCLC it was 90.1%; with SN12C renal, 85.4%; with UO-31 renal, 67.3%; in the experiment on TK-10 renal, 87.5%; in the experiment with ACHN renal, 86.2%. Also, the growth with CAKI-1 renal was 95.4%; in the experiment on A498 renal it was 56.6%; in the experiment with CCRF-CEM leukemia, 86.1%; with MOLT-4 leukemia, 50.4%; in the experiment on SR leukemia, 75.6%; in the experiment with RPMI-8226 leukemia, 83%. Also, the growth was 80.1% in the experiment with OVCAR-8 ovarian; 90.6% in the experiment on OVCAR-5 ovarian; 85.3% in the experiment with OVCAR-4 ovarian; 81% in the experiment on SK-OV-3 ovarian; 89.2% in the experiment with IGROV1 ovarian; 100% in the experiment with OVCAR-3 ovarian. Besides, the results for the growth in the experiment on HS 578T breast and in the experiment on NCI/ADR-RES ovarian were 86.2% and 99.2%, respectively.
